Screening results as filed in PubChem BioAssay.
VP16 counter: counter-screen for ROR gamma inhibitors: Gal4-VP16 reporter | 310,000 tested, 3.5% active | Drosophila S2 Gal4-VP16 UAS-luciferase, luminescence, 20 h | Potency, µM (doses to about 53.6 µM), for the others: at the highest dose activity, negative = inhibition, usual class: inhibitors;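 further: Gal4-VP16 expression switched on by copper sulfate through the metallothionein promoter; on the % scale 0 is the no-effect control and ±100 the full control effect; nearly all actives have a fitted effect of over 50% in size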
Epigenetic derep: regulators of epigenetic silencing causing reporter derepression in mouse cells; Potency, µM (top dose mostly 53.9 µM), inactives show top-dose GFP activation, most hits filed as activators; 280,000 tested, 0.2% active; murine LDR cells, GFP reporter derepression, 30 h; further: % of control where 0% means no effect; nearly all actives have a fitted effect of over 60% in size
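Murine LDR cells bearing a silenced CMV-driven GFP reporter were exposed to compound for 30 h at 37 C. After PBS washes, GFP-positive cells (20-120 um objects) counted by laser-scanning microplate cytometry.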
RORg inh: blocks mouse ROR gamma transcriptional activity | P51450 | Drosophila S2 Gal4-RORgamma UAS-luciferase reporter, 20 h | Potency, µM (series often up to 53.6 µM), for inactives: at the highest dose activity change, negative = inhibition, most hits filed as inhibitors | 310,000 tested, 5.4% active | AID 2551; further: on the % scale 0 is the no-effect control and ±100 the full control effect; nearly all actives have a fitted effect of over 60% in size
Target sequence (P51450 whole entry, looked up, the tested form may be a part): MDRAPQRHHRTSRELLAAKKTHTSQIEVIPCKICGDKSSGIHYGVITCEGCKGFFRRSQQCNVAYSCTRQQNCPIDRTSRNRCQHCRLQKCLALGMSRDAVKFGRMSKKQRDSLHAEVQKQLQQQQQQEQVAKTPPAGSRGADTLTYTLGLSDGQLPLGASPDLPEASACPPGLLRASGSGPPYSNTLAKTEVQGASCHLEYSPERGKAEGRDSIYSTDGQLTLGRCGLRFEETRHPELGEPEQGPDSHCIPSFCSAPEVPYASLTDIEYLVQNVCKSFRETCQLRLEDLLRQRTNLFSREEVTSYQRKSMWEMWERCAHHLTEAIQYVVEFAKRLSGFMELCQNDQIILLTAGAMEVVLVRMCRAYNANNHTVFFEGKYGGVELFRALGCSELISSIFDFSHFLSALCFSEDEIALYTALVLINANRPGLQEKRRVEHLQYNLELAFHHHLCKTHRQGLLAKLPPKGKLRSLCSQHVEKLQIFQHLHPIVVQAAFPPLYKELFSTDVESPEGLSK
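Read-out: Photinus luciferase luminescence; inhibitors lower reporter signal. Insect Schneider cells with Gal4-ROR gamma fusion under metallothionein promoter, UAS reporter; 700 uM final copper sulfate induction, 20 hr, ambient temperature.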
PINK1 expr mod: changes PINK1 expression | Potency, µM (series often up to 76.6 µM), inactives show top-dose activation (PINK1 increase), most hits filed as activators | 410,000 tested, 0.2% active | PINK1 immunofluorescence, high-content cytometry, 24 h; active means well fitted activation curve with a large enough effect; inconclusive means small, poorly fitted or top-dose-only effect; cell line not stated here; further: % of control where 0% means no effect; nearly all actives have a fitted effect of over 65% in size
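A stable cell line was treated with compounds at 5 concentrations for 24 hours, with CCCP as control. PINK1 levels and mitochondrial localization were measured by immunofluorescence with mitochondrial, cell and nuclear markers after fixation, read by laser-scanning cytometry.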
ClpP mod: qHTS Assay for Activators of ClpP; ATP-dependent Clp protease proteolytic subunit (Bacillus subtilis (strain 168)), P80244; Potency, µM (titrated, usually from 57.5 µM), without a hit: at the top dose activity change, negative = active; 340,000 tested, 1.9% active; purified B. subtilis ClpP, FRET peptide cleavage, 20 min; active means well fitted falling curve with a large enough effect; inconclusive means small, poorly fitted or top-dose-only effect; inactive means no such curve, though single readings can be large or run the other way; further: the source files actives as falling curves though it sought activators and does not explain the sign; nearly all actives have a fitted effect of over 65% in size
Target sequence (P80244 whole entry, looked up): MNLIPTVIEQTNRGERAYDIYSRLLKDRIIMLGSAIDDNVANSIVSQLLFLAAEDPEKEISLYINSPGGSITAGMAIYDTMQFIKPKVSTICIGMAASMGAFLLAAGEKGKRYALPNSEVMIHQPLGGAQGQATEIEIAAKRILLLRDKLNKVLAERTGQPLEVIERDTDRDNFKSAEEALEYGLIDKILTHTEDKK
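Purified B. subtilis ClpP, 10 microg/mL final in Tris/HCl pH8 with KCl, BSA, glycerol and Tween-20, cleaved an Abz/nitrotyrosine-quenched decapeptide. Fluorescence (ex 320, em 430) was read at 0 and 20 min at room temperature. Delta was normalized to 5.8 microM ADEP and DMSO/no-enzyme controls.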
Sfp PPTase inh: inhibitors of Bacillus subtilis Sfp phosphopantetheinyl transferase; Potency, µM, inactives show largest response in the series, negative = inhibition, usual class: inhibitors; 310,000 tested, 3.5% active; Biochemical Sfp PPTase activity, qHTS; Q9F4F7;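 further: the enzyme is Sfp with the accession as filed and its product quenches rhodamine fluorescence; 0% = enzyme reaction without inhibitor and -100% = no enzyme wells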
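Fluorescence-quenching assay: 15 nM Sfp-PPTase preincubated 15 min at room temperature with compound, then 5 uM rhodamine-CoA and 12.5 uM BHQ-2-labelled YbbR peptide added. Fluorescence (ex 525/em 598 nm) read at start and after 30 min; difference gives rate.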
An asterisk follows results filed as active; u = inconclusive; x = not tested or not shown; ! = a repeat was not active; [ ] = dose if it differs, or a comment. An excerpt weighted towards active compounds, which were near 8.1% of everything screened. Unless noted, the call rests on the fitted dose curve; in most records, active means well fitted curve in the direction sought with a large enough effect; inconclusive means small, poorly fitted or top-dose-only effect, or another doubt; inactive means no such curve, though single readings can be large; an effect the other way counts as inactive or inconclusive. Potency means the concentration at half of the fitted maximal effect.

SMILES | VP16 counter | Epigenetic derep | RORg inh | PINK1 expr mod | ClpP mod | Sfp PPTase inh
CCCCn1c(C23CC4CC(CC(C4)C2)C3)n[nH]c1=S | 3.2µM* | x | 2.8µM* | 6% | -9% | -15%
CCNC(=S)Nc1cc(C)ccn1 | 5.6µM* | 1% | 2.5µM* | 1% | -3% | u
CCCCN(C)C(=S)Nc1ccc(Oc2ccccc2)cc1 | u | -1% | 11µM* | 1% | -1% | 9%
NNC(=O)c1cc(Cl)ccc1Cl | -87% | -2% | 11µM* | 3% | -1% | 15%
S=c1[nH]nc(-c2ccco2)n1-c1ccc(Cl)cc1 | -29% | 6% | 8.9µM* | 0% | x | -15%
O=[N+]([O-])c1cccc(-c2n[nH]c(=S)n2Cc2ccccc2)c1 | u | 0% | 7.1µM* | -2% | 0% | -5%
C=CCN1CCN(c2nc3ccccc3nc2C#N)CC1 | 1% | 0% | -2% | x | x | 56µM*!
CCCCOC(=O)c1ccc(NC(=S)NC(=O)c2c(Cl)cnn2C)cc1 | u | 3% | 14µM* | 2% | 0% | 79µM*
O=C1C(Cl)=C(N2CCCCCC2)C(=O)N1c1ccc(Cl)cc1 | -10% | x | u | -1% | 0% | -10%
COC(=O)C1=C(Nc2ccccc2NC(=O)c2ccccc2C(=O)O)CSC1 | u | -2% | u | -1% | -9% | 45µM*
Cc1ccc(Cl)c(NC(=O)Nc2csc3c2CCCC3)c1 | x | 0% | x | -1% | 1% | x
CCOc1ccccc1C1N=C(N)Nc2nc3ccccc3n21 (stereo not drawn) | x | 0% | x | 2% | 0% | x
CC(C)(C)c1ccc(C(=O)NC(=S)NCc2cccnc2)cc1 | -11% | -8% | -5% | -2% | -1% | -15%
Cc1ccc(NC(=O)NCC2CCN(Cc3cccc(Cl)c3)CC2)cc1Cl | -24% | 11% | 20µM* | -1% | -3% | 7%
COc1ccc(CNc2cc(C)nc3ncnn23)c(OC)c1 | 11µM* | 1% | -23% | -1%[38.3 µM] | 1% | 15%
COc1cc2nc(NC(=O)c3ccc(S(=O)(=O)N4CCCC4)cc3)sc2cc1OC | x | -1% | x | 5% | 7% | x
CCCn1nnnc1NC(=O)c1ccc(C)cc1Cl | 6.3µM* | 0% | 3.5µM* | -3% | -4% | -2%
Fc1ccc(-c2cc(C(F)(F)C(F)F)[nH]n2)cc1 | 13µM* | -1% | 2% | 1% | x | 0%
Cc1cccc(C)c1NC(=O)CSc1nc2ncccc2o1 | x | 1% | x | -1% | 6% | x
O=C1c2ccccc2OC2(C=Cc3ccccc3O2)N1Cc1ccccc1 (stereo not drawn) | 8% | 0% | 27% | 2% | -4% | -6%
OCCN1CCN(Cc2ccc3c(c2)CN(Cc2ccc4ccccc4c2)CCO3)CC1 | x | x | x | -1% | x | x
CC(=O)/C(=N\Nc1ccccc1)Sc1cccc2cccnc12 | u | -1% | 14µM* | -1% | -7% | 16%
COc1cc(OC)c(N(C)C(=O)c2c(C)oc3ncnc(N4CCCCC4)c23)cc1Cl | x | -1% | x | -1% | -5% | x
O=C(Cc1ccc(F)cc1)NCc1ccc2c(c1)CCN2C(=O)c1ccc(F)cc1 | x | -1% | x | 1% | 1% | x
CCOc1ccc(S(=O)(=O)Nc2cccc(OC)c2)cc1 | 18µM* | 6% | -31% | 8%[38.3 µM] | -2% | -6%
SMILES | VP16 counter | Epigenetic derep | RORg inh | PINK1 expr mod | ClpP mod | Sfp PPTase inh
CCOc1ccc(NC(=S)Nc2cc(OC)c(Cl)cc2OC)cc1 | 22µM* | -1% | 10µM* | 4% | 1% | u
Cc1ccc(-c2nc3ncccc3o2)cc1NC(=S)NC(=O)c1ccco1 | -4% | 2% | 11% | 3% | x | 5%
O=C1c2ccccc2NC(c2cccc(F)c2)N1Cc1ccco1 (stereo not drawn) | 3%[0.365 µM] | -3% | 32% | -6%[38.3 µM] | 18µM* | -19%
Cc1ccc(C(=O)/C=C/c2ccco2)c(O)c1 | 1% | -5% | -3% | 12% | 1% | 45µM*
CCC(NC(=S)NC1CCCCC1)c1ccc(C)cc1 (stereo not drawn) | 5µM* | x | 2.8µM* | x | x | 13%
CC1=C(c2ccc(Cl)cc2)S(=O)(=O)N=C1N1CCN(c2cccc(C)c2)C(C)C1 (stereo not drawn) | x | 5% | x | -1% | 1% | x
O=C(N/N=C/c1ccccc1O)c1ccncc1 | 2.8µM* | x | 3.2µM* | 3% | 0% | 38%
O=C(NCc1cccs1)Nc1cccs1 | -7% | 6% | 13% | 1% | 1% | 18µM*
CCCNC(=S)Nc1ccc(Cl)cc1C | u | 0% | 7.1µM* | -1% | -2% | -1%
O=C1c2cccc3c([N+](=O)[O-])ccc(c23)C(=O)N1Cc1cccnc1 | u | u | 4.5µM* | 7% | -2% | u
CCOCCCNC(=O)CSCc1nc(-c2ccc(SC)cc2)oc1C | 14% | 0% | -25% | -2% | 3% | 0%
O=C(Nc1ccc(CN2CCOCC2)cc1)c1ccccc1F | 11µM* | 1% | 0.63µM* | 1%[38.3 µM] | -1% | 8%
Oc1c(CN2CCc3ccccc3C2)cc(Cl)c2cccnc12 | 1.1µM* | 4µM* | 0.79µM* | 2% | -2% | -22%
CCC1CN(CCNC(=O)c2cccnc2OC)Cc2cc(OC)ccc2O1 (stereo not drawn) | x | x | x | 0% | x | x
Clc1ccc(CSc2ncccn2)cc1 | 22% | -2% | 14% | 3%[38.3 µM] | 1% | -6%
CCOC(=O)CNC(=O)CSc1nnc(-c2ccccc2)n1Cc1ccco1 | u | -1% | u | -1% | -3% | 13µM*
S=C(NCc1ccc(Cl)cc1)NCc1ccccn1 | u | -3% | 16µM* | 1% | 0% | 20%
CC(C)NC(=O)C1CCC(Cn2c(=O)c3sccc3n(CC(=O)NCc3ccccc3)c2=O)CC1 (stereo not drawn) | x | 1% | x | 0% | -2% | x
CCc1ccccc1NC(=O)CSc1nnc(COc2ccccc2Cl)o1 | x | -1% | x | 2% | 1% | x
CC[N+](CC)(CC)c1ccc(/C=C/c2ccc3ccccc3n2)cc1 | x | x | x | u | -2% | x
CC[C@H](C)[C@H](NC(=O)[C@H](CCC(=O)O)NC(=O)CNC(=O)[C@@H](NC(=O)[C@H](CCC(=O)O)NC(=O)[C@H](CCC(=O)O)NC(=O)[C@H](CC(C)C)NC(=O)CNC(=O)[C@@H]1CCCN1C(=O)[C@H](CCC(=O)O)NC(=O)[C@@H](N)[C@@H](C)O)C(C)C)C(=O)N[C@@H](CCC(=O)O)C(=O)N[C@@H](CCC(N)=O)C(=O)N[C@@H](CCCCN)C(=O)N[C@@H](CCC(N)=O)C(=O)N[C@@H](CC(C)C)C(=O)N[C@@H](CCC(N)=O)C(=O)O | -10% | x | -7% | x | x | -7%
CN(Cc1ccccc1)S(=O)(=O)c1ccc(NC(=O)C2CCCCC2C(=O)O)cc1 (stereo not drawn) | x | x | x | 2% | 0% | x
